Source: PubChem
Compounds with a hit are over-represented: about 21% of the library has one in this group of screens.
Cycloheximide cs = counter-screen hit for Shiga toxin inhibitors, cycloheximide. 12% of 300,000 active. cell reporter, cycloheximide protein synthesis inhibition counterscreen. max response, %; in the data active = max response mostly above about 13%, no sharp cut-off; inactive = mostly below about 14%; also: read at 38.3 µM for the half of the compounds with a filed dose; 0% is about no effect
Pf growth 96h = inhibits malaria parasite growth, 96 h; P. falciparum luciferase reporter growth, 96 h; Potency, µM (titrated, usually from 28.7 µM), without a hit: at the top dose activity change, negative = inhibition, actives largely listed as inhibitors; 6.9% of 320,000 active; also: potency is read from the fitted curve at half-maximal effect; % is scaled to controls: 0 for no effect and ±100 for the full control effect
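Infected RBCs, 2% Hct / 0.05% parasitemia final; luciferase-reporter P. falciparum; cpd 96 h, 37 C, 5% CO2; luciferase detection reagent; luminescence.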
Pf growth 48h = inhibits P. falciparum growth in the first generation, 48 h. P. falciparum luciferase growth in erythrocytes, 48 h. Potency, µM (titrated, usually from 28.7 µM), for the others: at the highest dose activity change, negative = inhibition, usual class: inhibitors. 5.9% of 310,000 active. AID 504832; also: potency is read from the fitted curve at half-maximal effect; % is scaled to controls: 0 for no effect and ±100 for the full control effect
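Parasite viability was followed by luminescence of a genomically integrated firefly luciferase. Cultures held 0.1% parasitemia at 2% hematocrit (final), incubated under 5% CO2 at 37 C.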
Giardia FBPA inh = Giardia lamblia aldolase inhibition; Potency, µM (top dose mostly 59.6 µM), for the others: top-dose activity, negative = inhibition, actives largely listed as inhibitors; 0.71% of 290,000 active; A8B2U2; purified Giardia FBPA; also: potency is read from the fitted curve at half-maximal effect; % is scaled to controls: 0 for no effect and ±100 for the full control effect; nearly all actives have a fitted effect of over 55% in size
Target sequence (A8B2U2 whole entry, looked up): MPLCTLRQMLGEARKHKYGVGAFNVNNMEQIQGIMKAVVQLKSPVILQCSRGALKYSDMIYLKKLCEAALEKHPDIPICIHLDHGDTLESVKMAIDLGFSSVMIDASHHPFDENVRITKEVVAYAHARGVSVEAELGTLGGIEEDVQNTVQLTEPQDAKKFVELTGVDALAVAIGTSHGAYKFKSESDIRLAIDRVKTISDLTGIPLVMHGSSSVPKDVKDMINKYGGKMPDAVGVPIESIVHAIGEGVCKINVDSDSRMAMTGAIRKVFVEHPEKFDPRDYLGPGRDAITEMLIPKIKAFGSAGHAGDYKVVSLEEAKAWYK
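40 nM FBPA preincubated 10 min at RT with compound (up to 57.5 uM final), then substrate plus GAPDH/TPI/NAD/arsenate coupling and diaphorase/resazurin added. Fluorescence read after 20 min at RT, 525/598 nm.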
Shiga inhibitor = inhibitors of Shiga toxin in Vero cells | 9.2% of 290,000 active | inhibition, % at 38.7 µM | AID 2315 | Vero cells, Shiga toxin protein synthesis inhibition reporter; in the data active = inhibition mostly above about 28%, no sharp cut-off; inactive = mostly below about 43%; also: 0% is about no effect
NS1 inh = blocks influenza NS1 protein function | AID 2326 | 0.4% of 270,000 active | Potency, µM (top dose mostly 46.1 µM), for the others: top-dose activity, positive = more growth; calls by dose curve; also: potency is read from the fitted curve at half-maximal effect; actives are rising curves; nearly all actives have a fitted effect of over 50% in size
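OD600 was taken as the measure of yeast growth restored by compound in an NS1-expressing S. cerevisiae strain. Cells had been washed out of glucose medium and diluted 1:100 into galactose -URA medium, pH 6.0.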
* hit, by the source's call; ? = inconclusive; · = no result given; [ ] = remark or other dose. Unless noted, calls follow the shape of the dose curve; as a rule, active = well fitted curve in the direction sought with a large enough effect; inconclusive = small, poorly fitted or top-dose-only effect, or another doubt; inactive = no such curve, though single readings can be large; an effect the other way counts as inactive or inconclusive.

SMILES	Cycloheximide cs	Pf growth 96h	Pf growth 48h	Giardia FBPA inh	Shiga inhibitor	NS1 inh
CC(=O)NC1=NN(C(C)=O)C(C)(c2ccccc2)S1 (stereo not drawn)	-1	20%	7%	8%	-9	3%
Cc1ccccc1NC(=O)c1ccc(S(=O)(=O)N(C)C)cc1	-1	-2%	-18%	-3%	-2	3%
S=C(NC1CCCC1)N1CCN(C/C=C/c2ccccc2)CC1	1	-85%	1%	-1%	-8	·
CCCCCCSc1ccc([C@H]2N[C@@](Cc3ccccc3)(C(=O)OC)[C@H]3C(=O)N(C)C(=O)[C@@H]23)cc1OC	·	2.3µM*	3.3µM*	·	·	·
Cc1cc(Cl)n2ncc(-c3ccccc3)c2n1	57*	284%	220%	-11%	62*	-5%
CCN(CC(=O)Nc1c(F)cccc1F)C(=O)c1cccc(-n2cnnn2)c1	·	32%	-16%	·	·	·
COc1ccc(C2(C)NC(=O)N(CC3CCCCC3)C2=O)cc1 (stereo not drawn)	-2	1%	-2%	·	-11	1%
CCn1c(C)cc(/C=C2\NC(=O)N(Cc3ccccc3)C2=O)c1C	-1	?	·	-4%	-7	?
O=C(NCCCN1CCOCC1)c1ccc(S(=O)(=O)N2CCOCC2)cc1	26*	22%[5.75 µM]	4%	12%	-9	10%
CCOc1ccc(C(=O)OCCN(CC)CC)cc1	15	7%	2%	-5%	31	1%
COc1cccc(-n2c(-c3ccco3)nc3nc4ccccc4nc32)c1	-3	3.3µM*	2%	-3%	-4	6%
Cc1nc2ccc(NC(=O)c3cncc(Br)c3)cc2s1	32*	?	?	1%	102*	-4%
COc1ccccc1C(=O)NC(=O)COC(=O)c1ncc(Cl)c(Cl)c1Cl	·	67%	37%	·	·	·
CC(=O)Nc1cc2c(=O)n(Cc3ccccc3)c(C)nc2cc1N1CCOCC1	17*	12%	-6%	-18%	36	-2%
Cc1nn(C)c2nc(-c3cccs3)cc(C(F)(F)F)c12	10	19%	15%	-5%	-8	·
COC(=O)c1sc(NC(=O)c2oc3ccccc3c2C)nc1C	28*	·	74%	2%	38*	4%[9.22 µM]
CC(c1ccon1)N(C)C(=O)c1ccc2nc(Cc3cccc(Cl)c3)oc2c1 (stereo not drawn)	19	?	12%	·	10	1%
COc1ccccc1NC(=O)c1ccccc1N(Cc1ccccc1)S(C)(=O)=O	2	?	?	13%	-5	2%
COc1ccc(-c2nn3c(-c4ccco4)nnc3s2)cc1OC	-1	-3%	?	4%	2	-36%
Cc1cccc(Oc2nc(-c3ccncc3)nc3ccccc23)c1	1	1.5µM*	1.7µM*	1%	-13	-32%
Cc1cc(N/N=C/c2ccccc2O)nc(N2CCOCC2)n1	8	?	10µM*	-10%	30	-4%
CCOC(=O)c1[nH]ncc1CN1CCCC(C(=O)c2ccc(C(C)(C)C)cc2)C1 (stereo not drawn)	-2	11%	-9%	7%	22	-4%
CC(=O)c1cc(C(=O)N2CCc3c([nH]c4ccccc34)C2C2CCCCC2)[nH]n1 (stereo not drawn)	8	?	?	-10%	34	11%
C/C(=N\NC(=O)c1ccc(Cl)cc1)c1ccc(Br)s1	29*	2.6µM*	7.4µM*	-1%	90*	-19%
CC(Cc1cccs1)NC(=O)Nc1ccc([N+](=O)[O-])cc1 (stereo not drawn)	30*	0%	-13%	-2%	73*	-42%
SMILES	Cycloheximide cs	Pf growth 96h	Pf growth 48h	Giardia FBPA inh	Shiga inhibitor	NS1 inh
Nc1nn(-c2ccccc2)c(N)c1N=Nc1ccccc1	51*	268%	229%	3%	102*	-20%
COc1ccc(-c2csc3c2[N+]2=CCC=C2C3=O)cc1	·	·	·	·	·	-15%
O=C(O)Cn1cc2c(n1)CCCCC2	-4	-14%	38%	2%	-11	-5%
O=C(Nc1cc(F)cc(F)c1)c1ccc(NCCc2ccccc2)c([N+](=O)[O-])c1	5	?	13%	-1%	12	12%
CCN1C(=O)[C@H]2[C@H]3[C@H](O)[C@H](O)C/C(=N/O[C@@H](C)CN4CCCc5nc(C)c(C)cc54)[C@@H]3CC[C@@H]2C1=O	·	·	·	-5%[12.9 µM]	·	·
O=[N+]([O-])c1cccc(-c2nc(-c3ccccn3)no2)c1	46*	284%	274%	3%	72*	-3%
Cc1nn2c(N3CCN(C(=O)c4ccco4)CC3)cc(C(C)(C)C)nc2c1-c1ccc(Cl)cc1	2	?	?	3%	33	7%
Cc1cccc(N2CCN(C(=O)c3cc4ccccc4oc3=O)CC2)c1C	20*	?	-4%	0%	17	-52%
COc1ccc(C(=O)N/N=C/c2ccc(SC)cc2)cc1	19*	?	4%	0%	38	0%
Cc1ccc(NC(=O)CCN2CCOCC2)cc1C	-5	0.93µM*	19%	-2%	-4	-3%
CCOc1ccc(NC(=O)CNC(=O)Cc2ccccc2)cc1	-3	39%	2%	-2%	2	11%
COc1ccc(-n2c(CNC(=O)COc3ccc(Cl)cc3Cl)n[nH]c2=S)cc1	-3	?	-7%	1%	-3	·
Cc1ccccc1NC(=O)N(C(C)C)C(C)C	-4	9.3µM*	·	-1%	-15	1%
COc1ccccc1CCn1c(=O)c(-c2ccccc2)nc2cncnc21	·	·	·	-8%	·	·
Cc1ccc2c(c1)N(CC(=O)NCC1COc3ccccc3O1)C(=O)CO2 (stereo not drawn)	·	·	·	·	·	-3%
COc1ccc(/C=N/Nc2ccc([N+](=O)[O-])cc2)cc1Cn1cc([N+](=O)[O-])cn1	11*	·	7%	-2%	43	2%
N=c1c2c3c(sc2ncn1Cc1ccco1)CCCCC3	21*	?	43%	9%	42	29%
O=C(c1cc(-c2ccccc2Cl)nc2ccccc12)N1CCOCC1	-4	0.37µM*	-7%	-1%	12	17%
CN(C(=O)Oc1ccc(C(C)(C)C)cc1)c1ccccc1	19*	?	?	-11%	59*	-8%
CCOC(=O)c1ccc(OCc2nc(-c3cccs3)no2)cc1	16*	·	14%	0%	33	-2%
COCCn1c(=O)c(-c2ccc(OC)cc2)nc2cnc(Oc3ccccc3)nc21	·	·	·	-20%	·	·
COC(=O)C1C(O)=C(C=Nc2ccc3ccccc3c2)C(=O)CC1(C)C (stereo not drawn)	15*	-6%	0%	-10%	17	-22%
O=C(COC(=O)c1cccc(Br)c1)NCCNC(=O)COC(=O)c1cccc(Br)c1	-3	0.41µM*	0.47µM*	·	-15	-5%
COc1cccc(/C=N/NC(=O)c2ccc([N+](=O)[O-])cc2Cl)c1O	17*	27%	?	-27%	-18	-6%
COc1cc(N=c2c([N+](=O)[O-])nn(-c3ccc4c(c3)OCCO4)n2O)cc(OC)c1	29*	?	37%	?	19*	8%
O=C(Nc1ccccc1C(=O)NCc1cccnc1)c1cccc([N+](=O)[O-])c1	6	36%	-26%	1%	-16	-1%
